Reference: PubChem BioAssay (NCI)
The panel holds about 83,000 compounds, 20% with a hit somewhere; the sample as a whole holds those more often.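 Single-concentration screen, 48 h exposure, 96-well plates. Endpoint: percent growth. Below 10 = active.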 Active and inactive are the calls of the source.

Key:
Test in all cases: NCI-60 one-dose screen, 48 h (100 = growth as untreated, 0 = no growth, -100 = all killed)
Details in all cases: 10 µM unless noted
[1] = tested on: HCT-15 colon
[2] = tested on: HT29 colon
[3] = tested on: SNB-75 CNS
[4] = tested on: SNB-19 CNS
[5] = tested on: U251 CNS
[6] = tested on: PC-3 prostate
[7] = tested on: UACC-62 melanoma
[8] = tested on: LOX IMVI melanoma
[9] = tested on: SK-MEL-28 melanoma
[10] = tested on: SK-MEL-5 melanoma

Measured: growth

CCOc1nc(-c2ccccc2)cc2c(O)c(C(=O)N/N=C/c3ccccc3O)[nH]c(=O)c12
inactive: [1] 94% | [2] 110% | [3] 86.3% | [4] 97.2% | [5] 101% | [6] 92.8% | [7] 117% | [8] 101% | [9] 67.4%

C=C(C)C(C(=O)OCC)(C(=O)OCC)C(C)C
inactive: [1] 102% | [2] 116% | [3] 86.5% | [4] 99.9% | [5] 102% | [6] 108% | [7] 103% | [8] 102% | [9] 97%

O=Nc1c(-c2c(O)[nH]c3cc(Br)ccc23)[nH]c2ccccc12
inactive: [4] 15.1% | [5] 29.4% | [7] 38.9%
active: [1] 1.93% | [2] 0.864% | [3] -13.3% | [6] -2.93% | [8] 8.85% | [9] -100%

CC1CCCCC[N+]12CCCC2 (centres undefined)
inactive: [1] 95.6% | [2] 107% | [3] 95% | [4] 106% | [5] 85.3% | [6] 93.4% | [7] 103% | [8] 95.8% | [9] 109%

[N-]=[N+]=Nc1ncc(-c2ccc(C(F)(F)F)cc2)c(NC2CCCCCC2)n1
inactive: [1] 25.9% [100 µM] | [2] 31.4% [100 µM] | [3] 49.6% [100 µM] | [4] 40.9% [100 µM] | [5] 30.3% [100 µM] | [7] 25.5% [100 µM] | [8] 39.9% [100 µM] | [9] 68.2% [100 µM]
active: [6] -8.57% [100 µM]

COc1ccc(C2CC(=O)c3c(O)cc(OC4OC(COC5OC(C)C(O)C(O)C5O)C(O)C(O)C4O)cc3O2)cc1O (centres undefined)
inactive: [1] 101% | [2] 102% | [3] 82.1% | [4] 110% | [5] 104% | [10] 104% | [7] 111% | [8] 107% | [9] 124%

O=C(Nc1cccc(Cn2c(=O)[nH]c3ccc(Oc4ncccn4)cc3c2=O)c1)c1cc(Cl)cc(Cl)c1
inactive: [1] 77.3% | [2] 47.4% | [3] 42.6% | [4] 69.4% | [5] 51.1% | [6] 64.5% | [7] 66.6% | [8] 86.3% | [9] 60.7%

CCCCCCCCCc1cc[n+](CC(=O)c2ccc([N+](=O)[O-])cc2)cc1
inactive: [3] 23.9% | [4] 13.8% | [9] 12.3%
active: [1] -18.2% | [2] -52.1% | [5] 8.48% | [10] -77.8% | [7] -6.32% | [8] -77.2%

OCC(O)C(O)CC1SCCS1 (centres undefined)
inactive: [1] 104% | [2] 101% | [3] 94.7% | [4] 94.8% | [5] 99.9% | [6] 102% | [7] 97.7% | [8] 91.8% | [9] 110%

O=C(CCl)c1ccc2c(c1)CCCC2
inactive: [1] 69.6% | [2] 103% | [3] 114% | [4] 108% | [5] 96.5% | [6] 95.7% | [7] 98.5% | [9] 105%

COc1ccccc1Nc1nnc(COc2ccc(CNC(=O)CCCC/C=C/C(C)C)cc2OC)o1
inactive: [1] 88.3% | [2] 103% | [3] 94.5% | [4] 94.6% | [5] 102% | [6] 84.4% | [7] 81.9% | [8] 95.6% | [9] 98.1%

CC1=C(C)C(=O)C(C(C)C2=C(C)C(=O)C(C)=C(C)C2=O)=C(C)C1=O
inactive: [1] 99.7% | [2] 68.7% | [3] 96.6% | [4] 99% | [5] 81% | [10] 75% | [7] 85% | [8] 81% | [9] 117%

CCCCCCCCc1ccc(CCC(N)(CO)CO)cc1
inactive: [3] 57.6% | [4] 52.5% | [10] 90.7% | [7] 86.2% | [9] 92.8%
active: [1] -10% | [2] -83.4% | [5] -85.2% | [8] -54%

O=C(/C=C/c1c[nH]c2ccccc12)c1cc2ccccc2o1
inactive: [1] 83.3% | [2] 98.9% | [3] 92% | [4] 96.2% | [5] 98.2% | [6] 75.6% | [7] 87.6% | [8] 91.7% | [9] 96.6%

CN(C)CCOC(=O)C(C)(C)C
inactive: [1] 101% | [2] 99.7% | [3] 100% | [4] 99.4% | [5] 102% | [6] 93.6% | [7] 93.3% | [8] 105% | [9] 26%

CC(=O)N(N=O)c1ccc([N+](=O)[O-])cc1Cl
inactive: [1] 54.6% | [2] 89.7% | [3] 81.2% | [4] 58.6% | [5] 57.8% | [6] 47.4% | [7] 27.9% | [8] 72.7% | [9] 68.5%

O=C(N/N=C/c1coc2ccccc2c1=O)c1cc2oc(-c3ccccc3)cc2[nH]1
inactive: [1] 100% | [2] 107% | [3] 83.8% | [4] 92.9% | [5] 97.9% | [6] 72.1% | [7] 94.6% | [8] 98.4% | [9] 91.9%

CC(=O)Nc1nc(C)c(C(=O)NNS(=O)(=O)c2ccccc2)s1
inactive: [1] 114% | [2] 118% | [3] 88.2% | [4] 105% | [5] 103% | [10] 105% | [7] 109% | [8] 99.1% | [9] 125%

CCOC(=O)CNS(=O)(=O)CC(=O)c1ccccc1
inactive: [1] 110% | [2] 80.1% | [3] 69.4% | [4] 94.3% | [5] 96.7% | [6] 92% | [7] 95.3% | [8] 104% | [9] 127%

CC[C@@H](C)/C=C(C)/C=C/C(=O)c1c(O)c(-c2ccc(OC(=O)[C@@]34CC[C@@](C)(C(=O)O3)C4(C)C)cc2)cn(O)c1=O
inactive: [1] 27% | [2] 59.7% | [3] 30.6% | [4] 36.8% | [5] 15.7% | [9] 26.8%
active: [10] -4% | [7] 5.24% | [8] 0.589%

O=C(/C(Br)=C/c1ccccc1)c1ccccc1
active: [1] -21.9% | [2] -66.2% | [5] 5.38% | [7] 8.01% | [8] -92.2%
inactive: [3] 80.3% | [4] 96.2% | [6] 87.8% | [9] 42.8%

CCCCN(CCCC)CC(O)CN(CC)CC (centres undefined)
inactive: [1] 104% | [2] 88% | [3] 87.3% | [4] 105% | [5] 102% | [10] 96.2% | [7] 105% | [8] 96.1% | [9] 109%

COc1cc(-c2nn(-c3ccc(NC(=O)c4cc(Cl)cc(Cl)c4)cc3)cc2-c2ccncc2)ccc1Cl
inactive: [1] 22.6% | [2] 16.9% | [3] 54% | [4] 87.7% | [5] 55.7% | [10] 79.4% | [7] 70.4% | [8] 71.6%

CCCCCCCCCCCCCCCCCC1=NCCN1CCNC(C)=O
inactive: [1] 74.6% | [2] 57.3% | [3] 83.5% | [4] 101% | [5] 79.1% | [6] 80.3% | [7] 107% | [9] 98.1%
active: [8] -14.6%

COc1ccc(OC)c(Cn2cc3c(c2-c2ccccc2)CCc2cnoc2-3)c1
inactive: [1] 45.5% | [2] 30.4% | [3] 55.9% | [4] 65.5% | [5] 53.4% | [6] 41.1% | [7] 48.1% | [8] 61.6% | [9] 65.9%

COc1ccc(Nc2c3ccccc3nc3ccccc23)cc1
active: [2] 8.49%
inactive: [1] 25.2% | [3] 16.2% | [4] 53.2% | [5] 16.1% | [6] 32.6% | [7] 47.6% | [8] 21.3% | [9] 49.7%

CCN(CC)CCCC(C)Nc1c(C)cnc2cc(Cl)c(C)cc12 (centres undefined)
inactive: [1] 86.8% | [2] 40% | [3] 95.5% | [4] 99.9% | [5] 84.7% | [6] 87.8% | [7] 109% | [8] 81.2% | [9] 85.4%

CC(C)(C)c1ccc([I+]c2ccc(C(C)(C)C)cc2)cc1
inactive: [1] 69.4% | [2] 11% | [3] 18.7% | [4] 13.8%
active: [5] 3.28% | [10] -94.7% | [7] -42.2% | [8] -88% | [9] 6.31%

O=C(/C=C1\C(=O)N(Cc2ccc([N+](=O)[O-])cc2)c2ccccc21)c1ccc(OCCN2CCCCC2)cc1
active: [1] -80.6% | [2] -89.3% | [5] -46.5% | [6] -52.3% | [7] -74% | [8] -82.7% | [9] -51%
inactive: [3] 22.3% | [4] 57.9%

N#Cc1c2ncccc2c2nnc3cc(Cl)c(Cl)cc3n12
inactive: [1] 82.9% | [2] 95.2% | [3] 67.1% | [4] 101% | [5] 90.6% | [10] 92.4% | [7] 90.8% | [8] 97.4% | [9] 80.9%

COc1ccc(/C=N/c2cc(C(C)(C)C)nn2-c2ccccc2)cc1
inactive: [1] 86.8% | [2] 99.9% | [3] 114% | [4] 94.6% | [5] 97.9% | [10] 98% | [7] 86.7% | [8] 99.8% | [9] 111%

CC(=O)N1N=C(c2ccc(Cl)cc2)CC1c1cn(-c2ccccc2)nc1-c1ccc([N+](=O)[O-])cc1 (centres undefined)
inactive: [1] 92.6% | [2] 93.8% | [3] 72.5% | [4] 90.1% | [5] 96.9% | [7] 85.1% | [8] 97.8% | [9] 110%

COc1cc(-c2nc(/C=C3/C(=O)Nc4ccccc43)c3ccccn23)cc(OC)c1OC
inactive: [1] 73.6% | [2] 62.5% | [3] 106% | [4] 90.7% | [5] 91.6% | [10] 51.6% | [7] 72.7% | [8] 72.3% | [9] 63%
